Assay outcomes as filed in PubChem.
Compounds with a hit are over-represented: about 19% of the library has one in this group of screens.
DT40 TDP1 no CPT – qHTS for Inhibitors of human tyrosyl-DNA phosphodiesterase 1 (TDP1): qHTS in cells in absence of CPT | Potency, µM (top dose mostly 46.2 µM), actives largely listed as inhibitors | AID 686978, 2013 | actives 15% (n = 420,000) | DT40 Tdp1-/- hTDP1 cells, no CPT, ATP luminescence, 48 h; further: nearly all actives have a fitted effect of over 55% in size
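Chicken DT40 Tdp1-/- cells complemented with human TDP1, screened without camptothecin (DMSO vehicle only), 400 cells/well. Compounds pin-transferred, cells incubated at 37 °C for at least 48 hr. Growth read as ATP-dependent luminescence (CellTiter-Glo, 30 min at RT).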
KB-3-1 cytotox – kills parental KB-3-1 adenocarcinoma cells; KB-3-1 viability, CellTiter-Glo ATP luminescence, 72 h; Potency, µM (highest dose often 46.1 µM), usual class: cytotoxic; actives 1.4% (n = 400,000); further: nearly all actives have a fitted effect of over 60% in size
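Screening of KB-3-1 cells (DMEM, 10% FBS, phenol-red free) ran from lowest to highest compound concentration; after 72 h at 37 °C viability was read luminescently and curves fitted.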
KB-V1 cytotox – kills drug-selected multidrug resistant KB-V1 cells; KB-V1 MDR cells viability, CellTiter-Glo, 72 h; Potency, µM (top dose mostly 46.1 µM), hits mostly cytotoxic; actives 3.4% (n = 400,000); further: nearly all actives have a fitted effect of over 60% in size
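Cytotoxicity via CellTiter-Glo luminescence after 72 h compound exposure at 37 degrees C. Cells: drug-selected KB-V1 line, DMEM phenol-red free plus 10% FBS. Compounds tested at multiple concentrations; normalized data fitted to concentration-effect curves.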
HT1080 IDH1KD tx – toxicity to HT-1080 IDH1 knockdown cells (counter line). HT-1080 IDH1 knockdown viability, ATP luminescence, 48 h. Potency, µM (highest dose often 46.1 µM), actives largely listed as cytotoxic. actives 2% (n = 360,000). AID 686971
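In this qHTS, HT-1080 cells depleted of IDH1 are exposed for 48 h at 37 °C to compound titrations. Toxicity is scored from CellTiter-Glo luminescence, with DMSO as full viability and medium alone as none.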
HT1080-NT tox – kills 2HG-producing HT-1080-NT fibrosarcoma cells; HT-1080-NT fibrosarcoma viability, CellTiter-Glo ATP luminescence, 48 h; Potency, µM (doses to about 46.1 µM), most hits filed as cytotoxic; actives 1.6% (n = 360,000);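 further: NT is the 2HG producing partner of a matched IDH1 knockdown line; nearly all actives have a fitted effect of over 55% in size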
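Viability by CellTiter-Glo luminescence after 48 h compound exposure at 37C of HT-1080-NT cells (750/well, RPMI, 5% FBS). % activity scaled between DMSO wells and medium-only wells, then curve-fitted and categorized by curve class.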
TDP1 cell CPT – DT40-hTDP1 cell growth loss with CPT; chicken DT40 Tdp1-/-;hTDP1 cells + 20 nM CPT, ATP luminescence, 48 h; Potency, µM (highest dose often 46.2 µM), most hits filed as inhibitors; actives 12% (n = 420,000); further: nearly all actives have a fitted effect of over 55% in size
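Chicken DT40 Tdp1-/- cells complemented with human TDP1, 400 cells/well, exposed to compounds plus 20 nM camptothecin for at least 48 h at 37 C; viability read as ATP content by CellTiter-Glo luminescence.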
Large screens that a line does not name were inactive; ! = repeats disagree. The call rests on the fitted dose curve; in most records, active means well fitted curve in the direction sought with a large enough effect; inconclusive means small, poorly fitted or top-dose-only effect, or another doubt; inactive means no such curve, though single readings can be large; an effect the other way counts as inactive or inconclusive.

CCCN(C(=O)CCc1nc(-c2ccc(C)cc2)no1)c1ccc(OCC)cc1	DT40 TDP1 no CPT inconclusive, TDP1 cell CPT 16µM (no result: HT1080 IDH1KD tx, HT1080-NT tox)
O=C(NCc1ccc(C(F)(F)F)cc1)C1CC(c2c(Cl)cccc2Cl)=NO1 (configuration not stated)	DT40 TDP1 no CPT inconclusive, TDP1 cell CPT inconclusive
COC(CNC(=O)c1c[nH]c2ccc(S(=O)(=O)N(C)c3ccc(F)cc3)cc2c1=O)OC	TDP1 cell CPT inconclusive
Cc1ccc(Cn2ccsc2=NC(=O)COC(=O)c2ccc(NC(=O)CC#N)cc2)cc1	DT40 TDP1 no CPT 16.4µM, KB-3-1 cytotox inconclusive, TDP1 cell CPT inconclusive
O=C(NCc1cccnc1)c1ccc([N+](=O)[O-])o1	DT40 TDP1 no CPT inconclusive, KB-V1 cytotox 23µM, HT1080 IDH1KD tx inconclusive, HT1080-NT tox inconclusive, TDP1 cell CPT inconclusive
Cc1ccc(C(=O)NC(=S)Nc2ccc(-c3ccc(CO)o3)cc2)cc1	DT40 TDP1 no CPT 10µM, TDP1 cell CPT inconclusive
COCc1cc(C)n(CC(=O)Nc2ccc(N3CCOCC3)cc2)c(=O)c1C#N	none
CC1CN(C(=O)c2cc(S(=O)(=O)N3CCN(c4ccccc4)CC3)ccc2Cl)CC(C)O1 (configuration not stated)	DT40 TDP1 no CPT 2.1µM, KB-V1 cytotox inconclusive, TDP1 cell CPT 3.7µM
Cc1nc(N)nc(N)c1Oc1ccc(Cl)cc1	DT40 TDP1 no CPT inconclusive, HT1080-NT tox inconclusive, TDP1 cell CPT 9.2µM
O=C(COc1ccccc1F)Nc1ccc2nc(SCC(=O)N3CCCC3)sc2c1	DT40 TDP1 no CPT 13µM, TDP1 cell CPT inconclusive (no result: KB-3-1 cytotox, KB-V1 cytotox, HT1080 IDH1KD tx, HT1080-NT tox)
O=C1C2C3C=CC(C3)C2C(=O)N1c1ccc(Cc2ccncc2)cc1 (configuration not stated)	DT40 TDP1 no CPT 13µM, HT1080 IDH1KD tx inconclusive, TDP1 cell CPT inconclusive
O=C(Nc1ccc2c(c1)OCCO2)C1c2ccccc2OCC(=O)N1CCc1ccccc1 (configuration not stated)	none
C[C@@H]1CN([C@H](C)CO)C(=O)CCCn2nncc2CO[C@@H]1CN(C)S(=O)(=O)c1ccccc1	none
CCOC(=O)C1(Cc2cccc(Cl)c2)CCCN(C(=O)c2ccc(COC)s2)C1 (configuration not stated)	DT40 TDP1 no CPT 21µM, KB-V1 cytotox inconclusive, TDP1 cell CPT 23µM
O=C(CN1CCN(Cc2ccc3c(c2)OCO3)CC1)Nc1ccc2c(c1)OCO2	none
Cc1ccc(NS(=O)(=O)c2ccccc2F)cc1S(=O)(=O)N1CCCCCC1	none
Cc1nnc(C)c2c(C)n(C(c3ccccc3)c3ccccc3)c(C)c12	DT40 TDP1 no CPT inconclusive, KB-V1 cytotox inconclusive, HT1080 IDH1KD tx inconclusive, TDP1 cell CPT inconclusive
CC1(C)Oc2ccc(C(=O)NC3CCCC3)cc2N(CC(=O)NC2CCCCC2)C1=O	none
COc1ccc(NC(=O)CN(c2cc(C)cc(C)c2)S(=O)(=O)c2c(C)noc2C)cc1OC	DT40 TDP1 no CPT inconclusive, TDP1 cell CPT inconclusive
COc1cccc(Nc2nc(C(N)CCc3ccccc3)cs2)n1 (configuration not stated)	DT40 TDP1 no CPT inconclusive, KB-3-1 cytotox inconclusive, KB-V1 cytotox inconclusive, HT1080 IDH1KD tx inconclusive, HT1080-NT tox inconclusive, TDP1 cell CPT 18.4µM
CCOC(=O)c1cc(-c2ccccc2)n(CCC(=O)Nc2ccc(C)cc2Cl)c1C	DT40 TDP1 no CPT inconclusive, TDP1 cell CPT inconclusive (no result: HT1080 IDH1KD tx, HT1080-NT tox)
Cc1ccc(-n2c(SCc3ccc([N+](=O)[O-])cc3)nc3ccccc3c2=O)cc1	DT40 TDP1 no CPT inconclusive, TDP1 cell CPT inconclusive
CCC(C)[C@H](NC(=O)c1cc2cc(Cl)ccc2n1C)C(=O)N1CCC[C@H]1C(=O)O (some centres not stated)	none
Cc1nc2ccc(C(=O)N3c4ccccc4N=C(c4ccc5c(c4)OCO5)C3C(=O)NCc3ccccc3)cc2[nH]1 (configuration not stated)	DT40 TDP1 no CPT 1.6µM, TDP1 cell CPT 2.1µM
CCOCCCNC(=O)CN1C(=O)/C(=C\c2ccc(C)cc2)Sc2ccccc21	DT40 TDP1 no CPT inconclusive, KB-V1 cytotox 4.61µM, TDP1 cell CPT 20.6µM
CC(=O)N(C)c1ccc(NC(=O)Nc2ccc(C)c(C)c2)cc1	DT40 TDP1 no CPT 18µM, KB-3-1 cytotox inconclusive, TDP1 cell CPT inconclusive
C#CCn1c(/C=C/c2ccc(Cl)cc2)nc2ccccc21	DT40 TDP1 no CPT inconclusive, TDP1 cell CPT inconclusive (no result: HT1080 IDH1KD tx, HT1080-NT tox)
COc1cc(NC(=O)Cc2cccc3ccccc23)c(C(=O)O)cc1OC	none
O=C(CSc1ccc(Cl)cc1)c1ccco1	DT40 TDP1 no CPT 23µM, TDP1 cell CPT 16µM
COc1ccc(NC(=O)COc2nsnc2N2CCOCC2)c(OC)c1	none
COc1ccc2nc(Nc3ccccc3)sc2c1	DT40 TDP1 no CPT inconclusive, KB-V1 cytotox inconclusive
OCc1ccnc2c(O)cccc12	DT40 TDP1 no CPT inconclusive, KB-3-1 cytotox inconclusive, KB-V1 cytotox inconclusive, TDP1 cell CPT inconclusive
CN(CC(=O)Nc1ccc(Cl)c(C(F)(F)F)c1)C(=O)c1cn2ccccc2n1	DT40 TDP1 no CPT 10µM, KB-V1 cytotox inconclusive, TDP1 cell CPT 13µM
Cc1c(C(N)=O)c(N)c(C(=O)c2ccccc2)n1-c1ccccc1	KB-V1 cytotox 21µM
Cc1cccc(C)c1NC(=O)CN(Cc1ccc(Br)cc1)S(=O)(=O)c1ccccc1	DT40 TDP1 no CPT 14.6µM, TDP1 cell CPT inconclusive (no result: HT1080 IDH1KD tx, HT1080-NT tox)
Cc1ccc2nc(Cl)c(C3CC(c4cccs4)=NN3C(=O)CCCC(=O)O)cc2c1 (configuration not stated)	DT40 TDP1 no CPT 8.2µM, KB-V1 cytotox inconclusive
COc1cccc(N2C(=O)C(CC(=O)Nc3ccc(F)cc3)N(C3CCCCC3)C2=O)c1 (configuration not stated)	KB-V1 cytotox inconclusive
NC(Cc1ccc(F)cc1)c1csc(Nc2ccc(S(N)(=O)=O)cc2)n1 (configuration not stated)	DT40 TDP1 no CPT inconclusive, HT1080-NT tox inconclusive, TDP1 cell CPT inconclusive
CCOC(=O)c1ccc(-n2c(O)c(/C=N/NC(=O)C3COc4ccccc4O3)c3ccccc3c2=O)cc1 (configuration not stated)	DT40 TDP1 no CPT inconclusive, KB-V1 cytotox 16µM, TDP1 cell CPT inconclusive
Cc1ccccc1OCC(=O)NCC(c1ccc(Cl)cc1)N1CCCCC1 (configuration not stated)	DT40 TDP1 no CPT 13µM, TDP1 cell CPT 21µM (no result: HT1080 IDH1KD tx, HT1080-NT tox)
Cc1ccc(Nc2cc(C)c(C#N)c3nc4ccccc4n23)cc1Cl	DT40 TDP1 no CPT inconclusive, TDP1 cell CPT inconclusive (no result: HT1080 IDH1KD tx, HT1080-NT tox)
COc1cc(-c2cc(C(=O)Nc3ccc(N4CCOCC4)cc3)c3ccccc3n2)cc(OC)c1OC	DT40 TDP1 no CPT 1.8µM, TDP1 cell CPT 2.6µM
